High-throughput results from PubChem.
Rows were chosen to be rich in hits. Some 12% of all compounds tested hit in one or more screens of this group.
ALDH1A1 inh: inhibitors of human aldehyde dehydrogenase 1A1; P00352; Purified ALDH1A1, NADH fluorescence, propionaldehyde substrate; Potency, µM (titrated, usually from 75.3 µM), most hits filed as inhibitors; 220,000 tested, 7.3% active; active = well fitted inhibition curve with a large enough effect, not every such curve was filed as active; inconclusive = small, poorly fitted or top-dose-only effect, or another doubt; inactive = no such curve, though single readings can be large or run the other way
PLK1 PBD block: blocks phosphopeptide binding to human PLK1 polo-box domain; Plk1 PBD binding of FITC phosphopeptide, fluorescence polarization; Potency, µM, actives largely listed as inhibitors; AID 720504; 360,000 tested, 2.8% active; note: series mostly up to about 57 µM; nearly all actives have a fitted effect of over 65% in size
RORgamma inh: blocks mouse ROR gamma transcriptional activity; 310,000 tested, 5.4% active; Drosophila S2 Gal4-RORgamma UAS-luciferase reporter, 20 h; Potency, µM (highest dose often 53.6 µM), actives largely listed as inhibitors; note: nearly all actives have a fitted effect of over 60% in size
Target sequence (P51450 whole entry, looked up, the tested form may be a part): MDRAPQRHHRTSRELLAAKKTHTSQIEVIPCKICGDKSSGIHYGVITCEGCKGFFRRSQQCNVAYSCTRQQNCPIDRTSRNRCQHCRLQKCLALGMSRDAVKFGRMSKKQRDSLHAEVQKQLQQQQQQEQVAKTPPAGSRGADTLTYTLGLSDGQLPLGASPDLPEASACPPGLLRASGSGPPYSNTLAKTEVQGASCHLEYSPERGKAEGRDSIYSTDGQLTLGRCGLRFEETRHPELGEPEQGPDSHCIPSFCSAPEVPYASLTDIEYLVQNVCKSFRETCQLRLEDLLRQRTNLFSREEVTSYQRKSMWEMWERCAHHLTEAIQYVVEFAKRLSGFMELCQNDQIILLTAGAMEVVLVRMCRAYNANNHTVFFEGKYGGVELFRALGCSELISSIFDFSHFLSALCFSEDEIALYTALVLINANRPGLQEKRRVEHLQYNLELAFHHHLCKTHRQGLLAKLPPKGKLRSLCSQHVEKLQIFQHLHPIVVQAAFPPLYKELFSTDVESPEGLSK
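Drosophila S2 cells stably expressing Gal4-DBD/mouse RORγ fusion under metallothionein promoter plus UAS-luciferase; compound 1 h, then 700 uM CuSO4 induction for 20 h at ambient temperature; inhibition read as reduced luminescence.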
Sfp inh: blocks B. subtilis Sfp PPTase activity. Q9F4F7. AID 1490. 310,000 tested, 3.5% active. Potency, µM, most hits filed as inhibitors. Biochemical Sfp PPTase activity, qHTS;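 note: the enzyme is Sfp with the accession as filed and its product quenches rhodamine fluorescence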
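After 15 min at room temperature with compound, 15 nM Sfp received 5 uM rhodamine-CoA plus 12.5 uM BHQ-2-ybbR (50 mM Hepes pH 7.6, 10 mM MgCl2). Rate came from the fluorescence difference over 30 min, ex 525/em 598 nm.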
VP16 counter: counter-screen for ROR gamma inhibitors: Gal4-VP16 reporter. 310,000 tested, 3.5% active. Drosophila S2 Gal4-VP16 UAS-luciferase, luminescence, 20 h. Potency, µM (series often up to 53.6 µM), hits mostly inhibitors;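 note: Gal4-VP16 expression switched on by copper sulfate through the metallothionein promoter; nearly all actives have a fitted effect of over 50% in size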
Of the large screens only hits and unclear results are named; the others gave an inactive call; ! = not active in a repeat. Unless noted, calls come from the whole dose curve; as a rule, active = well fitted curve in the direction sought with a large enough effect; inconclusive = small, poorly fitted or top-dose-only effect, or another doubt; inactive = no such curve, though single readings can be large; an effect the other way counts as inactive or inconclusive.

Cc1csc(NC(=O)CSc2nnc(-c3cc(C)on3)o2)n1	RORgamma inh 14µM, VP16 counter 14µM
FC(F)(F)c1cccc(NC(=S)NCc2ccc(Cl)cc2)c1	RORgamma inh 8.91µM, VP16 counter inconclusive
CCNC(=O)C1(C)CCCN(Cc2cccc(Oc3ccccc3)c2)C1 (centres undefined)	none (no result: ALDH1A1 inh, RORgamma inh, Sfp inh, VP16 counter)
O=C(Nc1cccc([N+](=O)[O-])c1)c1ccncc1	none
CN1CCNC(=O)C1CC(=O)NCC1(c2ccccc2)CCCCC1 (centres undefined)	ALDH1A1 inh 15.8µM
Cc1cc(C=O)c(C)n1-c1cc(C(=O)O)cc(C(=O)O)c1	PLK1 PBD block inconclusive
O=C(CN1C(=O)c2cccc3cccc1c23)Nc1cccnc1	PLK1 PBD block 30µM
CSCC[C@@H](CO)NC(=O)[C@H]1O[C@@H](n2ccc(=O)[nH]c2=O)[C@H](O)[C@@H]1O	none (no result: ALDH1A1 inh, RORgamma inh, Sfp inh, VP16 counter)
COCCCN(C(=S)Nc1cc(Cl)cc(Cl)c1)C(C)c1ccccn1 (centres undefined)	PLK1 PBD block 17µM, RORgamma inh 7.1µM, Sfp inh 25µM, VP16 counter inconclusive (no result: ALDH1A1 inh)
CCOC(=O)c1sc(Nc2ccccc2Cl)nc1C	none (no result: ALDH1A1 inh)
C=CCOC(=O)CSCC(NC(=O)OC(C)(C)C)C(=O)OCC (centres undefined)	RORgamma inh 8.9µM, VP16 counter 11µM
COc1ccc(OC(=O)N2C/C(=C/c3ccccc3)C(=O)/C(=C\c3ccccc3)C2)cc1	none (no result: ALDH1A1 inh, RORgamma inh, Sfp inh, VP16 counter)
CSc1ncccc1C(=O)Nc1nccs1	RORgamma inh 10µM (no result: ALDH1A1 inh)
O=C(O)c1cc([N+](=O)[O-])cc2ccccc12	PLK1 PBD block 19µM (no result: ALDH1A1 inh, RORgamma inh, Sfp inh, VP16 counter)
CCOC(=O)C1(C)CCCN1C(=O)c1ccc(C(F)(F)F)nc1C (centres undefined)	none (no result: ALDH1A1 inh, RORgamma inh, Sfp inh, VP16 counter)
Cc1cccc2nc(CSc3nc4cc([N+](=O)[O-])ccc4s3)cn12	RORgamma inh 20µM, VP16 counter inconclusive
COc1cccc(S(=O)(=O)Nc2ccc(C(O)(C(F)(F)F)C(F)(F)F)cc2)c1	none (no result: ALDH1A1 inh, RORgamma inh, Sfp inh, VP16 counter)
O=C1NC(=S)S/C1=C\C=C\c1ccc([N+](=O)[O-])o1	PLK1 PBD block 21.2µM, RORgamma inh 5.62µM, Sfp inh 44.7µM, VP16 counter 4.47µM (no result: ALDH1A1 inh)
COc1cc(CCCN2C(=S)NC[C@@H]2CC2CCCCC2)cc(OC)c1OC	RORgamma inh 3.98µM, VP16 counter inconclusive (no result: ALDH1A1 inh)
COc1ccccc1-c1nnc(NC(=O)C(C)Sc2nncn2C)s1 (centres undefined)	none
CCCCCCCCCCCCCCCCCCNc1ccn(C2OC(COP(=O)(O)OCC3OC(n4cc(F)c(=O)[nH]c4=O)CC3O)C(O)C2O)c(=O)n1 (centres undefined)	PLK1 PBD block 26.7µM (no result: ALDH1A1 inh, RORgamma inh, Sfp inh, VP16 counter)
CCN(CC)CCn1c(NC(=O)c2ccc(C(F)(F)F)cc2)nc2ccccc21	ALDH1A1 inh inconclusive, RORgamma inh 0.22µM, VP16 counter 0.35µM
C/C(=N/NC(=O)CCC(=O)Nc1ccc(Br)cc1)c1ccc(Br)cc1	none (no result: ALDH1A1 inh)
COc1ccc(CCn2c(C)c(C(C)=O)c(C(C)=O)c2C)cc1OC	none
Cc1cc(/C=C2\Cc3ccccc3C2=O)c(C)n1-c1ccccc1	ALDH1A1 inh 7.94µM, VP16 counter inconclusive
Cc1ccc([C@H]2C(C(=O)O)=CCN2S(=O)(=O)c2ccc(C)cc2)cc1	none (no result: ALDH1A1 inh, RORgamma inh, Sfp inh, VP16 counter)
CC(=O)OCC1=C[C@H]2[C@@H]3C(C)(C)[C@]3(OC(C)=O)C[C@@H](C)[C@]2(O)[C@@H]2C=C(C)C(=O)[C@@]2(O)C1	none (no result: ALDH1A1 inh, PLK1 PBD block)
COCCCN(C(=S)Nc1ccc(C)cc1Cl)C(C)c1ccncc1 (centres undefined)	RORgamma inh inconclusive, VP16 counter inconclusive
CCCC(=O)Nc1cc(S(=O)(=O)N(CC)CC)ccc1Cl	ALDH1A1 inh 13µM, PLK1 PBD block inconclusive
C=C(C)CNC(=S)N/N=C/C1=CCC2CC1C2(C)C (centres undefined)	RORgamma inh 0.79µM, VP16 counter 1.6µM
CC(=O)N(O)CCCCCNC(=O)CCC(=O)N(O)CCCCCNC(=O)CCC(=O)N(O)CCCCCN	PLK1 PBD block inconclusive, Sfp inh 45µM!
COc1cc(Br)cc(CNc2ccc(F)c([N+](=O)[O-])c2)c1O	ALDH1A1 inh inconclusive, RORgamma inh inconclusive, Sfp inh 25µM, VP16 counter inconclusive
Cn1nc(C(C)(C)C)cc1C(=O)N1CCCCC1c1cc(C(=O)Nc2ccccc2Cl)no1 (centres undefined)	none (no result: ALDH1A1 inh, RORgamma inh, Sfp inh, VP16 counter)
O=C(CN1CCOCC1)NN=Cc1ccc([N+](=O)[O-])o1	none (no result: ALDH1A1 inh, RORgamma inh, Sfp inh, VP16 counter)
CN(C)CCN(C(=O)c1cccc(Cl)c1)c1nc2c(Cl)cccc2s1	none
CN(C)CCNC(=O)/C(=C/c1ccc(-c2ccc(Cl)cc2Cl)o1)NC(=O)c1ccccc1	ALDH1A1 inh inconclusive, RORgamma inh inconclusive, Sfp inh 40µM, VP16 counter inconclusive
CCCCN(C(C)=O)c1c(CC)nc2ccc(C(=O)NCCCN(C)C)cn12	none (no result: ALDH1A1 inh, RORgamma inh, Sfp inh, VP16 counter)
CN(C)c1ccc(NC(=O)COC(=O)CCC(=O)c2ccc(F)cc2)cc1	ALDH1A1 inh 10µM
CCc1ccccc1NC(=S)N(Cc1ccco1)C(C)c1cccs1 (centres undefined)	RORgamma inh 11.2µM
OC[C@@H]1CN(Cc2ccc3c(c2)OCO3)C[C@H](n2cnc3c(N4CCN(c5ccccc5)CC4)ncnc32)O1	none (no result: ALDH1A1 inh, RORgamma inh, Sfp inh, VP16 counter)
O=C(Nc1ccc(NC(=O)c2ccc(Cl)cc2Cl)cc1)c1cccs1	none (no result: ALDH1A1 inh)
Cc1ccc(S(=O)(=O)CC(=O)c2cc(C)c(O)c(C)c2)cc1	ALDH1A1 inh 1.8µM
CCOc1ccc(NS(=O)(=O)c2ccc(C(=O)N(C)CCc3ccc(OC)c(OC)c3)cc2)cc1	RORgamma inh inconclusive, VP16 counter 7.1µM (no result: ALDH1A1 inh)
O=C(O)c1cc([N+](=O)[O-])ccc1-c1ccc([N+](=O)[O-])cc1C(=O)O	none (no result: ALDH1A1 inh, RORgamma inh, Sfp inh, VP16 counter)
CCn1c(-c2cc(-c3ccccc3OC)nc3ccccc23)n[nH]c1=S	ALDH1A1 inh inconclusive, RORgamma inh 7.9µM
CCN(CC(=O)Nc1sc2c(c1C#N)CCC(C)C2)Cc1nc2ccccc2c(=O)[nH]1 (centres undefined)	ALDH1A1 inh 25µM, RORgamma inh 2.5µM, VP16 counter inconclusive
CN(C)S(=O)(=O)c1cccc(NC(=O)CSc2nc3c(cc2C#N)C(=O)CC(C)(C)C3)c1	ALDH1A1 inh 1.4µM, RORgamma inh inconclusive
O=C1CC(c2ccccc2)c2cc(O)ccc2O1 (centres undefined)	ALDH1A1 inh inconclusive, RORgamma inh 11.2µM, Sfp inh inconclusive
Nc1ccnc2c1ncn2[C@@H]1O[C@H](CO)[C@@H](O)[C@H]1O	none (no result: PLK1 PBD block, RORgamma inh, VP16 counter)
c1ccc2[nH]c(CSc3nc4ccccc4s3)nc2c1	RORgamma inh 20µM, VP16 counter inconclusive
O=C(NCCc1ccccc1)C1COc2ccccc2O1 (centres undefined)	none (no result: ALDH1A1 inh)
CCCCNC(=O)Nc1nnc(-c2ccc(OCC)cc2)o1	RORgamma inh 7.1µM, VP16 counter 5.6µM
CCOC(=O)c1nn(C23CC4CC(CC(C4)C2)C3)c2c1C(=O)N(c1ccc(C)cc1)C2=O	RORgamma inh 11µM, VP16 counter 7.1µM
Cc1nc(SCC(=O)Nc2ccccc2)c2oc3ccccc3c2n1	ALDH1A1 inh inconclusive
O=C1c2ccccc2C(=O)c2c(NC3CCCCC3)ccc(Nc3ccc(S(=O)(=O)O)cc3)c21	none (no result: PLK1 PBD block, RORgamma inh, Sfp inh, VP16 counter)
C=CCn1c(-c2cccc3ccccc23)n[nH]c1=S	RORgamma inh 3.5µM, VP16 counter 10µM
